The text below walks through data of ChEMBL document CHEMBL4513216, “Probing the Open Global Health Chemical Diversity Library for Multistage-Active Starting Points for Next-Generation Antimalarials” (ACS Infect Dis, 2020).

About 8,600 (12%) of roughly 69,000 compounds showed an effect of 50% or more. The full list was thinned out, with strong results kept by preference.

This assay deals with Plasmodium berghei. Nature of the assay: Screen against P. berghei liver stage (PbLuc), transformed with Luciferase, at 10uM. The class given is functional, HepG2. The following applies: tested at 10 uM.
Consider `COc1ccccc1OCCC(=O)NC1CCc2nc(C)cn2C1` (centres undefined), for which the INHIBITION came to 34.6%.

Regarding `Cc1ccc2c(c1)CCC2NCc1c(C)nn(CCO)c1C` (centres undefined), the INHIBITION amounted to -40.4%.

`CC1(C(=O)N2CCOCC2)CN(Cc2c[nH]cn2)CCO1` (centres undefined): the INHIBITION worked out at 39.7%.

For the compound `Cn1cc(Br)cc(NC(=O)Cc2cccs2)c1=O`, the INHIBITION was 53.3%.

Consider `Cc1ccc(F)c(S(=O)(=O)NCc2cccc(C(=O)N3CCCC3)c2)c1`, for which the INHIBITION came to 17.5%.

For the compound `CC(C)N1CCCC1c1cc(CO)[nH]n1` (centres undefined), the INHIBITION is recorded as 9.585%.

For the compound `CCN(CC)C1CCN(C(=O)NCc2c(C)noc2C)CC1`, the INHIBITION was determined as 50.1%.

Turning to `CCc1nc(C(=O)N(C)CC(=O)N(C)C)nn1-c1ccccc1Cl`, the INHIBITION is 27.9%.

For the compound `O=C(Cn1ccnc1)N1C[C@@H]2CC[C@H](Oc3ccccc3F)[C@@H]2C1`, the INHIBITION is -6.92%.

Regarding `O=C(O)CN1CCC(c2ccccc2)CC1`, the INHIBITION came out at 1.03%.

In the case of `Cc1cc(NC(C)c2n[nH]c(C)n2)n2nc(C)c(C)c2n1` (centres undefined), the INHIBITION is given as 18.4%.

Turning to `COCC(=O)N1CCN(C)C(=O)C(Cc2ccc(-c3cccs3)cc2)C1` (centres undefined), the INHIBITION was 6.26%.

With `O=C(c1ccncc1F)N1CCCC1c1nc(-c2ccccc2)n[nH]1` (centres undefined), the INHIBITION amounted to 16.8%.

Consider `N#CCCN(Cc1ccco1)C(=O)c1ccc(OCC2CC2)cc1`, for which the INHIBITION amounted to 69.5%.

Consider `CC(C)c1nc(C2CCCN2CC(=O)Nc2nncs2)no1` (centres undefined), for which the INHIBITION came to 10.2%.

In the case of `CCc1cc(CN(C)C(=O)CN2CC3(CCNCC3)OC2=O)on1`, the INHIBITION was found to be 44.2%.

Regarding `Cc1ccc(CN2CCN(Cc3ccncc3)CC2=O)cc1`, the INHIBITION is recorded as 50.3%.

`O=C(NCc1ccc2c(c1)OCO2)c1ccc(N2CCCCC2)nn1`: the INHIBITION is 33.4%.

With `CC(=O)NCC1CCCN(C(=O)Cc2c(C)noc2C)C1` (centres undefined), the INHIBITION is -4.12%.

Turning to `COCC1Cn2nnc(-c3cnn(C)c3)c2CN1Cc1ccsc1` (centres undefined), the INHIBITION is listed as 33.4%.

As for `CN(C)c1ncc(NC(=O)c2cccc(Nc3cnn(C)c3)c2)cn1`, the INHIBITION came to 36.5%.

`Clc1ccc(C2NCCc3cc4c(cc32)OCCO4)cc1` (centres undefined): the INHIBITION is listed as 45.6%.

Take `Cc1cc(C(=O)N2CCCC(c3nncn3C)C2)no1` (centres undefined): the INHIBITION came out at 36.5%.

In the case of `N#CC1(NC(=O)c2ccc(-c3nc(C4CC4)n[nH]3)cc2)CCC1`, the INHIBITION worked out at 28.8%.

For the compound `O=C(NCCCn1ccnc1)N1CCN(c2cccs2)CC1`, the INHIBITION was 12.2%.

Consider `Cc1cc(NC(=O)CN2CCn3c(nnc3C(C)C)C2)n(C)n1`, for which the INHIBITION was 22.2%.

As for `CS(=O)(=O)Cc1noc(CN2CCN(c3ccccc3Cl)CC2)n1`, the INHIBITION is on record as 45.7%.

For `O=C(c1ccc(O)nc1)N1CCc2ccc(O)cc2C1`, the INHIBITION is given as 11.7%.

As for `CN(C1CCN(C(=O)NCCc2ccc(F)cc2F)CC1)S(C)(=O)=O`, the INHIBITION turned out to be 39.7%.

For `O=C(C1CCOC1)N1CCc2ncc(CNc3ccccn3)n2CC1` (centres undefined), the INHIBITION is 41.5%.

Take `CCN1CCC2(CC1)CC(NC(=O)c1csnn1)c1ccccc1O2` (centres undefined): the INHIBITION is recorded as 41.2%.

As for `COC(=O)c1cc(C(=O)N2CCC(OC)CC2)n(-c2ccccc2)n1`, the INHIBITION is -12.33%.

On to `c1cc(-c2nc3c(c(NCCc4c[nH]cn4)n2)CCNCC3)ccn1`, for which the INHIBITION was 5.41%.

Regarding `CNS(=O)(=O)c1ccc(F)c(C(=O)NCc2ccnc(OC)c2)c1`, the INHIBITION is 31.2%.

Take `Cc1ncccc1CNCC1CCN(CCO)CC1`: the INHIBITION stood at -64.9%.

On to `CCOC(=O)C1(Cc2cccc(OC)c2)CCN(Cc2ncc[nH]2)CC1`, for which the INHIBITION was determined as 57.6%.

For `COCC1CN(Cc2cnn(C)c2)Cc2nn(C)cc21` (centres undefined), the INHIBITION turned out to be 25.2%.

As to `CCn1cc(NC(=O)NCC(C)N2CCCC2)cn1` (centres undefined), the INHIBITION is reported as 31.8%.

As to `Cc1cc(C)n(C2CN(c3nc(N)nc4c3CCCC4)C2)n1`, the INHIBITION came out at 34.1%.

Regarding `O=C(c1ccc(-c2ccc(O)nc2)s1)N1CCSCC1`, the INHIBITION is 3.295%.

In the case of `CC(=O)N(Cc1ncc(C)o1)C1CCN(CCc2ccncc2)C1` (centres undefined), the INHIBITION is reported as 12.7%.

For `Cn1ccc2ccc(C(=O)Nc3nc[nH]n3)cc21`, the INHIBITION was 46.4%.

On to `Cc1ccc(OCCN2CCC(c3ccnn3CCO)CC2)cc1`, for which the INHIBITION turned out to be 19.6%.

Take `Cc1nc(C2CCCN2C(=O)Cn2cncn2)no1` (centres undefined): the INHIBITION amounted to -14%.

In the case of `Cc1nc(C)n(C2CCCN(C(=O)c3ccn(C(C)C)n3)C2)n1` (centres undefined), the INHIBITION was -2.53%.

On to `Cc1ccsc1-c1nc(CN(C)Cc2cc[nH]n2)c(C)o1`, for which the INHIBITION is on record as 54.6%.

For `Cn1nc(C2CCCN(Cc3ccccc3)C2)c2nccnc21` (centres undefined), the INHIBITION stood at 64.9%.

In the case of `CS(=O)(=O)NCCN(CCCO)C1CCc2ccccc21` (centres undefined), the INHIBITION is listed as 51.7%.

With `Cn1cc(C(NCc2ccc(F)cc2)c2cccc(F)c2)cn1` (centres undefined), the INHIBITION is reported as 15%.

As for `COc1cc(CNCc2c(C)nn(C)c2N(C)C)ccn1`, the INHIBITION was 42.6%.

As to `Cc1ccc(-c2ccc(C(=O)NCCS(N)(=O)=O)c(F)c2)cc1`, the INHIBITION is 55.4%.

In the case of `Cc1ccc(C(CNCc2cccc3c2OCO3)N2CCOCC2)o1` (centres undefined), the INHIBITION came to 29.4%.

In the case of `CCC[C@@H]1CN(C(=O)c2cnc3ccccc3c2)C[C@H]1NS(C)(=O)=O`, the INHIBITION stood at 51.1%.

With `CN(C)Cc1ccnc(C2CN(Cc3nccs3)CCO2)n1` (centres undefined), the INHIBITION is given as 35.2%.

With `CN(C)C(=O)C1CCN(C2CCN(CC3CCC3)CC2)CC1`, the INHIBITION is 26.5%.

Take `CNC(=O)C1(c2cnccn2)CCCN1C(=O)c1c(F)cccc1F` (centres undefined): the INHIBITION worked out at 34%.

Regarding `NC(=O)C1(CCCc2ccncc2)CCCN1` (centres undefined), the INHIBITION was 1.5%.

Take `CCN1CCC(CC(=O)NC[C@H]2CCc3ccccc3O2)CC1`: the INHIBITION was 39.9%.

As for `COC(=O)c1ccc(N2CCN(C(=O)c3cnccn3)C(C)C2)cc1` (centres undefined), the INHIBITION was -23.8%.

For `COc1ncccc1CN1CCc2[nH]cnc2C1CCSC` (centres undefined), the INHIBITION is 33.4%.

Consider `CCS(=O)(=O)NCCCNc1ncnc2cc(F)c(F)cc12`, for which the INHIBITION is reported as -30.5%.

For `COc1ccc(C2CC(=O)Oc3cc(C)[nH]c(=O)c32)c(OC)c1` (centres undefined), the INHIBITION is 45.7%.

As to `COCCNC(=O)NC1(c2nc(C)no2)CCCCC1`, the INHIBITION was 19.2%.

For `Clc1cc(CN2CCCCC2Cn2cncn2)c2ncccc2c1` (centres undefined), the INHIBITION worked out at -9.83%.

As for `COc1c(C)cnc(CN2CCCC2c2noc(C3CC3)n2)c1C` (centres undefined), the INHIBITION is 21.3%.

For `Cc1c(C(C)NC2CCCC2)cnn1-c1ccc(F)cc1F` (centres undefined), the INHIBITION is recorded as 31.9%.

For the compound `O=C(Cc1ccsc1)N1CCn2cc(CN3CCCC3)nc2C1`, the INHIBITION is reported as -63.2%.

On to `c1coc(-c2noc(CN3CCCCC3Cn3cncn3)n2)c1` (centres undefined), for which the INHIBITION is listed as 17.4%.

Take `O=C(c1ccccn1)N1CCN(C(c2ccccc2)C(F)(F)F)CC1` (centres undefined): the INHIBITION is on record as 51.7%.

For the compound `CN1CC2(CCN(C(=O)CCCOCc3ccccc3)C2)OC1=O` (centres undefined), the INHIBITION is reported as 12.4%.

Regarding `Cc1ccc(S(=O)(=O)N2CCOCC2C#N)c(F)c1` (centres undefined), the INHIBITION is on record as -26.1%.

For `COc1cccc(CNCCc2cc(F)cc3c2OCOC3)c1OC`, the INHIBITION is 30%.

Consider `O=C(CO)N1CCc2onc(Cn3cccn3)c2C1`, for which the INHIBITION is 51.2%.

For `Cc1cc(CC(C)Nc2ncc(C)c(N(C)C)n2)[nH]n1` (centres undefined), the INHIBITION turned out to be 63.7%.

As for `Cc1ccc(CN2CCN(C(=O)c3ccccc3O)C(C)C2=O)cc1` (centres undefined), the INHIBITION is 37.6%.

For the compound `O=C(NCc1ccco1)[C@H]1C[C@@H]2CCN(c3ccncn3)C[C@@H]2O1`, the INHIBITION stood at 21.7%.

Take `CC(C)c1cc(-c2cnn(C)c2C2CC2)c(C#N)c(N)n1`: the INHIBITION is given as -14.3%.

For `Cc1noc(C)c1CN1CC2(CCCCN2c2cncnc2)CC1=O` (centres undefined), the INHIBITION was found to be 65.9%.

On to `CCOCCC1(CNC(=O)c2ccc(C)nc2)CCCC1`, for which the INHIBITION is -30.6%.

Turning to `CCN1CCCC1CNCc1cc2cc(OC)ccc2[nH]c1=O` (centres undefined), the INHIBITION was 72.2%.

As for `Cn1cc(CN2Cc3c(cnn3C)C(COCC3CC3)C2)cn1` (centres undefined), the INHIBITION is 47.9%.

With `CCN(CC)C(=O)[C@@H]1C[C@@H](NC(=O)c2cccn2C2CC2)CN1C`, the INHIBITION was found to be 20.5%.

For `COc1ccc(CN(C)CC2(O)CCNC2)cc1` (centres undefined), the INHIBITION was 20.85%.

Turning to `O=C(NCCN1CCCCC1)c1ccn(-c2ccc(F)cc2)n1`, the INHIBITION is given as -2.53%.

`COc1cccc2c1OCC(C(=O)N1Cc3ccccc3C1)C2` (centres undefined): the INHIBITION was determined as 44.8%.

With `O=c1c(S(=O)(=O)N2CCCCC2)cccn1Cc1cccnc1`, the INHIBITION is recorded as -37.1%.

As to `COCCC(=O)N1CCC(c2nc(O)cc(-c3ccncc3)n2)C1` (centres undefined), the INHIBITION stood at -0.902%.

Regarding `CC(=O)N1CCC(c2cncc(N3CCC(O)C3)n2)CC1` (centres undefined), the INHIBITION was found to be 23.9%.

Consider `CCc1ccc(-c2cc(C(F)(F)F)nc(N3CCC(N)CC3)n2)cc1`, for which the INHIBITION is 91.4%.

`CC(C)(C)c1ccc(OCC(N)=O)c(CN2C[C@H]3CC(O)C[C@H]3C2)c1` (some centres undefined): the INHIBITION is 25.8%.

With `CC(=O)N1CCN(Cc2c(C)sc3ccccc23)CC(O)C1` (centres undefined), the INHIBITION was 35.4%.

`Cc1cc(N2CCCC(c3n[nH]c4ncccc34)C2)ncn1` (centres undefined): the INHIBITION is recorded as 26.3%.

As to `CC(C)Oc1ccc(CN2CCCC(N3CCOCC3)C2)cc1CO` (centres undefined), the INHIBITION is 82.9%.

Regarding `Cc1cnc(C(=O)N2CCC3(CC2)CN(c2ccccn2)CCO3)cn1`, the INHIBITION worked out at 56.7%.

Take `Cc1cc2c(=O)n3c(nc2s1)CCN(C(=O)c1sc(C)nc1C)CC3`: the INHIBITION turned out to be 80.9%.

With `CC(C)CCN1C[C@@H]2C[C@H](C(=O)Nc3cccnc3)[C@H](C1)O2`, the INHIBITION is 41.6%.

As for `COCc1cnc2n1CCN(C(=O)c1ccc3ccccc3n1)C2C` (centres undefined), the INHIBITION was 61.1%.

In the case of `CN1CCN(c2cc(NC(=O)Cn3ccc4ccccc43)ncn2)CC1`, the INHIBITION was found to be 60.1%.

For the compound `CCn1ccc(NC(=O)CN2C(=O)CC(C)(C)c3ccccc32)n1`, the INHIBITION stood at -34.9%.
